# Screening data: PubChem BioAssay, Johns Hopkins Ion Channel Center
# KCNQ2 block = rat KCNQ2 potassium channel inhibitors, primary screen, cell-based, CHO-K1, FluxOR thallium flux, B-score. Potassium voltage-gated channel subfamily KQT member 2 (Rattus norvegicus), O88943. 20 min; hits give low values. B-score at 10 µM. 1.1% of 310,000 active. AID 2156, 2009;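 active means fluorescence ratio B-score at most minus 3 library SDs, with starting brightness B-score within 2 library SDs, cut at about -5.5 in these data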
# Target sequence (O88943 whole entry, looked up): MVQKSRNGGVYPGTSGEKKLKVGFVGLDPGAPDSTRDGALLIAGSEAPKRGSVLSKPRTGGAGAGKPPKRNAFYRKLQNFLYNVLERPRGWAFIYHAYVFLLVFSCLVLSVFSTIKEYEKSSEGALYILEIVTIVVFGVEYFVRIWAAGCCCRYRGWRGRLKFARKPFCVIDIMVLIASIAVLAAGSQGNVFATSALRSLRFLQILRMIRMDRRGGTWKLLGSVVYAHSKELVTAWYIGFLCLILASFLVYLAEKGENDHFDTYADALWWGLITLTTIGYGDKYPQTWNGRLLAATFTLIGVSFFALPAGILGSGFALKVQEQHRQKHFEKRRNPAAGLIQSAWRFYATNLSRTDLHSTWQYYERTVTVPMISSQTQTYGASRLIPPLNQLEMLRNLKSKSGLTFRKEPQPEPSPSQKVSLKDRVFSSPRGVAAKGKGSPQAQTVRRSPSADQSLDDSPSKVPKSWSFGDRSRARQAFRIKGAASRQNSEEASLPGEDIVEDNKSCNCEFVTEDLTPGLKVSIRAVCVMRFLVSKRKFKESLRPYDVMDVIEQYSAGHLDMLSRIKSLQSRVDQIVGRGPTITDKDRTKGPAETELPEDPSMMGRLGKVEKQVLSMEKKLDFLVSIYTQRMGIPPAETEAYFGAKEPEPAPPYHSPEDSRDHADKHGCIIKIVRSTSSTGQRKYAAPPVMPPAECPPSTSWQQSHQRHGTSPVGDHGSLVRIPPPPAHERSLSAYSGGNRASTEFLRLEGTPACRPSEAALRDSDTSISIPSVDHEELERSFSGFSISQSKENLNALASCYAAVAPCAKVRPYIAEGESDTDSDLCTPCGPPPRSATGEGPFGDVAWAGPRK
# KCNQ2 enhance = potentiators of rat KCNQ2 potassium channel. 0.54% of 310,000 active. CHO-K1 KCNQ2, FluxOR thallium flux fluorescence; hits give high values. B-score at 10 µM. Potassium voltage-gated channel subfamily KQT member 2 (Rattus norvegicus), O88943. AID 2239, 2010;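 active means fluorescence ratio B-score at least 3 SD of library B-scores, with initial fluorescence B-score within 3 of them, cut at about 5.3 in these data; same plate scores as AID 2156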;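 further: B-score of peak minus minimum over baseline fluorescence ratio after K+ and Tl+ stimulus; positive B-score means potentiation of KCNQ2 with more thallium influx and brighter signal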
# KCNQ2 inh conf = rat KCNQ2 potassium channel inhibitors, confirmation, cell-based, thallium flux | shares compounds with KCNQ2 block | 57% of 1,000 active | KCNQ2-expressing cells, inhibition; hits give low values | activity change, negative = inhibition, % at 10 µM;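 further: 0% = vehicle wells and values are ratio percent relative to vehicle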
# KCNQ1 spec = human KCNQ1 channel inhibition, counter-screen for KCNQ2 inhibitor project, cell-based, FluxOR thallium flux. shares compounds with KCNQ2 block. KCNQ1-expressing cells, FluxOR thallium flux fluorescence; hits give low values. activity change, negative = inhibition, % at 10 µM. 15% of 1,000 active. AID 493026, 2011;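 active means activity change at least 3 SD of negative controls below their mean in both duplicate wells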;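 further: CHO cells stably transfected with KCNQ1 and depolarized by potassium stimulus; peak minus minimum fluorescence over baseline after thallium addition; 0% = vehicle negative control and -100% = blank without thallium stimulus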
# CHO parental ctr = thallium flux change in parental CHO cells, counter-screen for KCNQ2 inhibitor project; activity change, % at 10 µM; hits give low values; shares compounds with KCNQ2 block; AID 493029, 2011; 14% of 1,000 active;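 further: 0% = vehicle negative controls with stimulus buffer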
# KCNQ2 inh confirm = rat KCNQ2 channel inhibitors, confirmation, cell-based, automated patch clamp, single concentration | shares compounds with KCNQ2 block | calls only at 10 µM | 49% of 550 active | KCNQ2-expressing cells, automated patch clamp current
# Kir21 confirm = mouse Kir2.1 channel blockers, retest, confirmation, cell-based, FluxOR thallium flux, duplicate; shares compounds with KCNQ2 enhance; Kir2.1-expressing cells, FluxOR thallium flux fluorescence; hits give low values; Tl flux remaining, % of negative control (hits give low values), % at 10 µM; 41% of 2,300 active;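 active means Primary-screen hit whose thallium flux fell at least 3 control SD below untreated wells in both duplicates, with normal baseline fluorescence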;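 further: 0% = blank wells without stimulus and 100% = stimulated no-compound controls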
# HEK293 Tl flux = alters thallium flux in parental HEK293 cells, Kir2.1 counter-screen; 19% of 2,300 active; FluxOR signal as % of negative control (100 = no effect), % at 10 µM; shares compounds with KCNQ2 enhance; AID 2105; FluxOR thallium flux fluorescence; 0% = unstimulated blank wells;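 active means dye signal at least 3 control SD above or below untreated wells in both duplicates, raw fluorescence within 3, either direction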;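 further: percent is based on the flux ratio of peak minus minimum fluorescence over baseline F0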
# * hit, by the source's call; i = inactive; nt = no result given; + = active, no number. This is a sample that favours compounds with a hit; in the whole collection about 1.6% have one here. Unless noted, how the calls were made is not given here.
SMILES,KCNQ2 block,KCNQ2 enhance,KCNQ2 inh conf,KCNQ1 spec,CHO parental ctr,others
CC(C)CNc1c2c(nc3ccccc13)CCC2,i,3.15,nt,nt,nt,
Oc1ccccc1-[n+]1c(-c2ccccc2)cc(-c2ccccc2)cc1-c1ccccc1,-7.58*,-7.58,-16.5%*,i,i,KCNQ2 inh confirm=i;Kir21 confirm=44.5%*;HEK293 Tl flux=i
O=P(NS(=O)(=O)c1ccccc1)(Oc1ccccc1)Oc1ccccc1,i,0.11,nt,nt,nt,
COc1ccc(CN2CCCC(C(=O)c3cccc(Cl)c3)C2)cc1 (stereo unspecified),i,nt,nt,nt,nt,Kir21 confirm=24.5%*;HEK293 Tl flux=i
O=C(Nc1ccc(Cl)cc1)O/N=C(\c1ccccc1)c1ccccn1,-7.65*,-7.65,i,i,i,
O=P(Nc1ccccc1)(Nc1ccccc1)Oc1ccc(Cl)cc1,-9.69*,-9.69,i,i,i,
O=P(Nc1ccccc1)(Nc1ccccc1)Oc1cccc(Cl)c1,-7.71*,-7.71,i,i,i,
O=C(c1cc(C(=O)NCc2ccccc2)c(=O)n(Cc2ccccc2)c1)c1cc(Br)ccc1O,-8.25*,-8.25,-33.5%*,-39.0%*,-32.0%*,KCNQ2 inh confirm=i
NC(N)=N/N=C/c1cn(-c2ccccc2)nc1-c1cccs1,-11.3*,-11.3,i,i,i,
CCc1ccccc1NC(=O)CNC1CCCCC1,i,nt,nt,nt,nt,
COC(=O)C1=C(c2ccc(S(C)(=O)=O)cc2)C[C@@H]2CC[C@H]1N2C(=O)NC1CCCCC1,i,0.76,nt,nt,nt,
CCN(CC)C(=O)c1ccc(NC(=O)CN2CCc3cc(OC)c(OC)cc3C2)cc1,i,1.32,nt,nt,nt,
CCOC(=O)c1c(NC(=O)c2c(N)n(CCCOC)c3nc4ccccc4nc23)sc2c1CCCC2,i,1.29,nt,nt,nt,
COc1cccc(-n2c(O)c(C=NCCN3CCNCC3)c(=O)[nH]c2=S)c1,i,nt,nt,nt,nt,
Cc1ccc(-c2cc(-c3ccccc3)cc(-c3ccccc3)[n+]2-c2ccc(C(=O)O)cc2)cc1,i,nt,nt,nt,nt,
CCOC(=O)C1(CCc2ccccc2)CCN(CC(O)CO)CC1 (stereo unspecified),i,nt,nt,nt,nt,
CCCC1(CCC)C(=O)NC(=Nc2ccccc2)NC1=O,i,1.27,nt,nt,nt,
CCCCCSc1cc(OC)c(CCN(C)C)cc1OC,i,0.11,nt,nt,nt,Kir21 confirm=45.0%*;HEK293 Tl flux=i
Cc1cccc(CN2CCN(c3ccc(Cl)cc3)CC2)c1,i,nt,nt,nt,nt,
COc1cccc(NP(=O)(Oc2ccc(Cl)cc2)Oc2ccc(Cl)cc2)c1,i,nt,nt,nt,nt,
COC(=O)C1=C(c2ccc(S(C)(=O)=O)cc2)C[C@@H]2CC[C@H]1N2C(=O)N1CCC(C)CC1,i,nt,nt,nt,nt,
COc1cc(OC)c(OC)cc1CNCCc1cccc(F)c1,i,0.68,nt,nt,nt,
O=C1NC(=O)C2(Cc3ccccc3N3CCCC32)C(=O)N1Cc1ccccc1 (stereo unspecified),i,nt,nt,nt,nt,
S=P(NC1CCCCC1)(N1CC1)N1CC1,i,1.2,nt,nt,nt,
Nc1ccccc1C(=O)OCC(=O)c1ccc2c(c1)OCCO2,i,nt,nt,nt,nt,
SMILES,KCNQ2 block,KCNQ2 enhance,KCNQ2 inh conf,KCNQ1 spec,CHO parental ctr,others
COc1ccccc1CCNCc1cccc(C(F)(F)F)c1,i,0.14,nt,nt,nt,
O=c1c2ccccc2nc(-c2ccccc2Cl)n1-c1cccc(O)c1,i,nt,nt,nt,nt,
COc1cc(/C=C/[N+](=O)[O-])ccc1O,-7.11*,-7.11,-32.5%*,-30.5%*,-23.5%*,KCNQ2 inh confirm=i
CCCCCCCSc1cc(OC)c(CCNC)cc1OC,-7.43*,-7.43,-31.0%*,i,i,KCNQ2 inh confirm=i;Kir21 confirm=19.5%*;HEK293 Tl flux=i
Fc1ccc(C2=CCN(C(c3ccc(Cl)cc3)c3nnnn3Cc3ccccc3)CC2)cc1 (stereo unspecified),i,nt,nt,nt,nt,
COc1ccccc1C1CC2CCC(C1OC(C)=O)N2Cc1ccccc1 (stereo unspecified),i,nt,nt,nt,nt,
CC(C)=CCc1c(O)cc2c(c1O)C(=O)CC(c1ccc(O)cc1)O2 (stereo unspecified),i,nt,nt,nt,nt,
CN1C(=O)NC(=O)[C@]2(Cc3ccccc3N3CCN(c4ccccc4)CC32)C1=O (stereo partly specified),i,nt,nt,nt,nt,
COc1cc(/C=C2/C(=O)NC(=O)N(c3ccccc3)C2=O)ccc1O,i,0.42,nt,nt,nt,
COc1ccc(-n2c(/C=C/c3ccc(O)c(OC)c3)nc3ccccc3c2=O)cc1,i,nt,nt,nt,nt,
CC1CCC(C(C)C)C(OC(=O)Cn2c(COc3ccccc3)[n+](C)c3ccccc32)C1 (stereo unspecified),-9.99*,-9.99,-55.0%*,-52.5%*,-50.5%*,KCNQ2 inh confirm=i;Kir21 confirm=18.0%*;HEK293 Tl flux=i
Cc1cc(=O)oc2c(C)c(OCC(=O)N3CCN(Cc4ccccc4)CC3)ccc12,i,nt,nt,nt,nt,
CCCCCCCSc1cc(OC)c(CCN(C)C)cc1OC,-7.74*,-7.74,-34.0%*,-37.5%*,-27.5%*,KCNQ2 inh confirm=i;Kir21 confirm=19.0%*;HEK293 Tl flux=i
CCC1(C)CN(S(=O)(=O)OCC(Cl)(Cl)Cl)C(=O)N1 (stereo unspecified),i,0.01,nt,nt,nt,
C/C1=C\[C@@H](C)C/C=C/[C@H]2[C@@H]3O[C@]3(C)[C@@H](C)[C@H]3[C@H](Cc4c[nH]c5ccccc45)NC(=O)[C@]32C(=O)/C=C/C(=O)[C@@H]1O,i,8.3*,nt,nt,nt,
CCC(C#N)(CC)P(=S)(c1ccccc1)c1ccccc1,-8.64*,-8.64,i,i,i,
Cc1cccc(CN2CCN(Cc3ccc(Cl)cc3)CC2)c1,i,nt,nt,nt,nt,Kir21 confirm=23.5%*;HEK293 Tl flux=i
O=C1CN(C(=O)COC(=O)Cc2ccccc2)c2ccccc2N1,i,nt,nt,nt,nt,
CCC(=O)N1N=C(c2c(O)n(CCc3ccccc3)c(=O)[nH]c2=O)CC1c1ccc(OC)c(OC)c1 (stereo unspecified),i,1.47,nt,nt,nt,
